Measurements taken from PubChem BioAssay (EPA / NIEHS).
Results filed as inconclusive are left out. Active and inactive are the calls of the source. Rule for the calls, unless noted: active = hit-call score of the fitted dose curve at least 0.9, where 1 is the maximum; inconclusive = response in the unintended direction; inactive = score below 0.9.

Tests used:
[1] = molecular target: Estrogen receptor (Homo sapiens) (UniProt P03372); assay: OT_ERa_GFPERaERE_0120: Odyssey Thera (OT) 2-hour HeLa Transcription Induction Assay for Estrogen Receptor (AID 2283382)
In short: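 Measures ESR1 pathway reporter gain-of-signal in HeLa cells after a 2-hour treatment, detected as fluorescent protein induction by microscopy, DMSO as baseline.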

[2] = molecular target: Retinoic acid receptor RXR-alpha (Homo sapiens) (UniProt P19793); assay: OT_NURR1_NURR1RXRa_0480: Odyssey Thera (OT) 8-hour HEK293T Protein Complementation Assay for Nurr1/retinoid X receptor (RXR) (AID 2283385)
In short: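 Compounds are applied to HEK293T cells carrying Nurr1 and RXRα linked to reporter fragments. After 8 h, fluorescence intensity reports heterodimer formation, with DMSO as baseline.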

[3] = molecular target: Retinoic acid receptor RXR-alpha (Homo sapiens) (UniProt P19793); assay: OT_NURR1_NURR1RXRa_1440: Odyssey Thera (OT) 24-hour HEK293T Protein Complementation Assay for Nurr1/retinoid X receptor (RXR) (AID 2283386)
In short: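 Measured as fluorescence from a reconstituted split reporter, this 24 h HEK293T complementation assay scores compound-induced gain of Nurr1/RXRα association relative to DMSO.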

[4] = molecular target: Peroxisome proliferator-activated receptor gamma (Homo sapiens) (UniProt P37231); assay: OT_PPARg_PPARgSRC1_0480: Odyssey Thera (OT) 8-hour Protein-Complementation Assay for Peroxisome Proliferator-activated Receptor Gamma / SRC-1 Co-activator (AID 2283387);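 note: nuclear to cytoplasmic split Venus YFP fluorescence ratio reporting PPARg SRC-1 interaction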
In short: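 Protein-fragment complementation of split Venus YFP reports PPARg/SRC-1 interaction in HEK293T (transfected 48 h before treatment), exposed 8 h. Readout: N/C fluorescence ratio at 488 nm from imaging, Draq5 for segmentation, positive fit relative to DMSO.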

[5] = molecular target: Peroxisome proliferator-activated receptor gamma (Homo sapiens) (UniProt P37231); assay: OT_PPARg_PPARgSRC1_1440: Odyssey Thera (OT) 24-hour Protein-Complementation Assay for Peroxisome Proliferator-activated Receptor Gamma/ SRC-1 Co-activator (AID 2283388);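 note: nuclear to cytoplasmic ratio of reconstituted Venus YFP fluorescence in fixed imaged cells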
In short: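 Protein-fragment complementation between PPARg and coactivator SRC-1 was measured by fluorescence imaging in transiently transfected HEK293T cells after 24 h treatment. Signal was quantified as N/C ratio in the 488 nm channel, with DMSO as negative control.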

[6] = ATG_XTT_Cytotoxicity: Cytotoxicity Assessment in the Attagene TRANS-FACTORIAL HepG2 Assay (AID 2283584);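 for AC50: cells exposed to compound for 24 h before reading; active means loss of viability signal versus DMSO baseline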
In short: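 Cells: human HepG2, transiently transfected with MRTU reporter constructs. Exposure 24 h. Readout: XTT, cell number. Baseline/neg ctrl DMSO; loss-of-signal scored.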

[7] = TOX21_p53_BLA_p2_viability: Viability Assessment in the Tox21 HCT-116 p53 Agonism Beta-lactamase Assay, Phase 2 (AID 2283591);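 note: compound exposure lasted 16 h at 37 °C; actives lower the ATP signal meaning cytotoxicity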
In short: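 HCT-116 p53-bla cells (4000/well) rested 5 h at 37C, then received compounds in DMSO (217-fold dilution) for 16 h at 37C, 5% CO2. After the CCF4 read, CellTiter-Glo was added; ATP luminescence was read after 30 min at room temperature.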

[8] = molecular target: Bile acid receptor (Homo sapiens) (UniProt Q96RI1); assay: OT_FXR_FXRSRC1_0480: Odyssey Thera (OT) 8-hour HEK293T Protein-Complementation Assay for Farnesoid X receptor/SRC-1 Co-activator (AID 2283383)
In short: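 Co-activator recruitment to FXR was measured in living HEK293T cells, where interaction of the two fused partners restored an active fluorescent reporter. Signal gain after 8 h treatment was referenced to DMSO.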

[9] = molecular target: Bile acid receptor (Homo sapiens) (UniProt Q96RI1); assay: OT_FXR_FXRSRC1_1440: Odyssey Thera (OT) 24-hour HEK293T Protein-Complementation Assay for Farnesoid X receptor/SRC-1 Co-activator (AID 2283384)
In short: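 Cell-based binding reporter: interaction of FXR with SRC-1 brings reporter fragments together, giving a fluorescence signal read 24 h after dosing of HEK293T cells.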

[10] = CEETOX_H295R_11DCORT: CeeTox H295R High-throughput Steroidogenesis Assay for 11-Deoxycortisol (11DCORT) (AID 2283432; active = hit-call score of the fitted dose curve at least 0.9, where 1 is the maximum; inactive = score below 0.9;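 note: 11-deoxycortisol secreted into the medium measured by LC-MS/MS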); conditions: actives raise or lower the signal
In short: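 Human adrenal H295R cells were prestimulated with 10 uM forskolin for 48 h, then exposed to test chemical (0.1% DMSO final) for 48 h. Medium 11-deoxycortisol was quantified by MTBE extraction and HPLC-MS/MS; bidirectional fitting relative to DMSO.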

[11] = CEETOX_H295R_OHPREG: CeeTox H295R High-throughput Steroidogenesis Assay for OH-Pregnenolone (OHPREG) (AID 2283434; active = hit-call score of the fitted dose curve at least 0.9, where 1 is the maximum; inactive = score below 0.9); conditions: actives raise or lower the signal
In short: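 Human adrenal H295R cells were prestimulated 48 h with 10 uM forskolin, then exposed 48 h to chemical in 0.1% DMSO. Medium 17alpha-hydroxypregnenolone was quantified by HPLC-MS/MS after MTBE extraction; bidirectional fitting versus DMSO baseline.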

[12] = CEETOX_H295R_OHPROG: CeeTox H295R High-throughput Steroidogenesis Assay for OH-Progesterone (OHPROG) (AID 2283435; active = hit-call score of the fitted dose curve at least 0.9, where 1 is the maximum; inactive = score below 0.9;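 for AC50: 17alpha-hydroxyprogesterone secreted into medium measured by HPLC-MS/MS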); conditions: actives raise or lower the signal
In short: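 Secreted 17alpha-hydroxyprogesterone is read by tandem MS from media of forskolin-primed H295R cells dosed with chemical for 48 h. Activity is fitted in both directions against DMSO baseline; cytotoxic concentrations are re-tested diluted.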

[13] = CEETOX_H295R_CORTIC: CeeTox H295R High-throughput Steroidogenesis Assay for Corticosterone (CORTIC) (AID 2283437; active = hit-call score of the fitted dose curve at least 0.9, where 1 is the maximum; inactive = score below 0.9;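 note: corticosterone secreted into medium quantified by mass spectrometry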); conditions: actives raise or lower the signal
In short: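 H295R cells were prestimulated 48 h with 10 uM forskolin, then exposed 48 h to test chemical in 0.1% DMSO. Medium corticosterone was MTBE-extracted and quantified by HPLC-MS/MS; bidirectional fit versus DMSO baseline.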

[14] = CEETOX_H295R_CORTISOL: CeeTox H295R High-throughput Steroidogenesis Assay for Cortisol (AID 2283438; active = hit-call score of the fitted dose curve at least 0.9, where 1 is the maximum; inactive = score below 0.9;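 note: cortisol secreted into medium quantified by LC-MS/MS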); conditions: actives raise or lower the signal
In short: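 Human adrenocortical H295R cells (passage ≤10) received test chemicals for 48 h after forskolin priming. Secreted cortisol was measured by LC-MS/MS.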

[15] = CEETOX_H295R_DOC: CeeTox H295R High-throughput Steroidogenesis Assay for DOC (AID 2283439; active = hit-call score of the fitted dose curve at least 0.9, where 1 is the maximum; inactive = score below 0.9); conditions: actives raise or lower the signal
In short: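 Secreted DOC was quantified from H295R media by HPLC-MS/MS after 48 h chemical exposure following 48 h forskolin (10 uM) prestimulation. Values were fitted in both directions relative to DMSO, the negative control and baseline.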

[16] = CEETOX_H295R_ESTRADIOL: CeeTox H295R High-throughput Steroidogenesis Assay for Estradiol (AID 2283440; active = hit-call score of the fitted dose curve at least 0.9, where 1 is the maximum; inactive = score below 0.9;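 note: estradiol secreted into medium quantified by LC-MS/MS after dansyl derivatisation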); conditions: actives raise or lower the signal
In short: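 Estradiol secreted into the medium was measured by tandem mass spectrometry after liquid-liquid extraction and dansylation. Human H295R cells had been forskolin-primed (10 uM, 48 h) before a 48 h chemical exposure with 0.1% DMSO.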

[17] = CEETOX_H295R_ESTRONE: CeeTox H295R High-throughput Steroidogenesis Assay for Estrone (AID 2283441; active = hit-call score of the fitted dose curve at least 0.9, where 1 is the maximum; inactive = score below 0.9;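 note: estrone secreted into medium measured by LC-MS/MS after dansyl derivatization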); conditions: actives raise or lower the signal
In short: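 H295R cells; 48 h forskolin (10 uM) prestimulation; 48 h compound exposure, 0.1% DMSO final. Medium estrone: MTBE extraction, dansyl derivatization, HPLC-MS/MS. Bidirectional fit vs DMSO.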

[18] = CEETOX_H295R_PROG: CeeTox H295R High-throughput Steroidogenesis Assay for Progesterone (PROG) (AID 2283442; active = hit-call score of the fitted dose curve at least 0.9, where 1 is the maximum; inactive = score below 0.9;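 for AC50: human H295R adrenal cells primed with 10 µM forskolin before dosing; progesterone secreted into medium by H295R cells measured by HPLC-MS/MS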); conditions: actives raise or lower the signal
In short: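 Steps: seed H295R cells and let them adhere overnight; prime 48 h with 10 uM forskolin; dose with compound in DMSO at 0.1% final for 48 h; extract medium steroids with MTBE; measure progesterone by LC-MS/MS. MTT viability was run in the same wells.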

[19] = CEETOX_H295R_ANDR: CeeTox H295R High-throughput Steroidogenesis Assay for Androstenedione (ANDR) (AID 2283436; active = hit-call score of the fitted dose curve at least 0.9, where 1 is the maximum; inactive = score below 0.9); conditions: actives raise or lower the signal
In short: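 H295R human adrenal cells (passages ≤10) were exposed to test chemicals for 48 h; androstenedione in medium was MTBE-extracted and quantified by HPLC-MS/MS against a 7-point standard curve. Bidirectional fitting used DMSO as baseline.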

[20] = CEETOX_H295R_TESTO: CeeTox H295R High-throughput Steroidogenesis Assay for Testosterone (TESTO) (AID 2283457; active = hit-call score of the fitted dose curve at least 0.9, where 1 is the maximum; inactive = score below 0.9); conditions: actives raise or lower the signal
In short: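 H295R, passage ≤10, 48 h dosing; media extracted with MTBE → HPLC-MS/MS for testosterone; 7-pt standard curve sets LLOQ/ULOQ; bidirectional fit vs DMSO; MTT viability same wells.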

Measured: AC50

Retinoic acid receptor RXR-alpha (Homo sapiens), sequence (P19793 whole entry, looked up, the tested form may be a part): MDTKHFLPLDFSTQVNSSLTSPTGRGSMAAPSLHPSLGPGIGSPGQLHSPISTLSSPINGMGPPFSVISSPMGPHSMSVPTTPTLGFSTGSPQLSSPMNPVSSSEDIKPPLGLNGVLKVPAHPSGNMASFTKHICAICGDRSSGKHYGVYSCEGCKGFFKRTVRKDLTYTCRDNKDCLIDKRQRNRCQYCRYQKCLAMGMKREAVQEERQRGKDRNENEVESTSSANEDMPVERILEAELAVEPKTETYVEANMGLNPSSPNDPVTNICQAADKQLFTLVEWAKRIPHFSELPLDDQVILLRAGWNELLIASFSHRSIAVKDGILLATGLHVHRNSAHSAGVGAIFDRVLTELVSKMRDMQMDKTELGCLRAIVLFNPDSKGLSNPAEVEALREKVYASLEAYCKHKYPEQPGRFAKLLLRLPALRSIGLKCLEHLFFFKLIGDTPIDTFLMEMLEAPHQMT
Bile acid receptor (Homo sapiens), sequence (Q96RI1 whole entry, looked up, the tested form may be a part): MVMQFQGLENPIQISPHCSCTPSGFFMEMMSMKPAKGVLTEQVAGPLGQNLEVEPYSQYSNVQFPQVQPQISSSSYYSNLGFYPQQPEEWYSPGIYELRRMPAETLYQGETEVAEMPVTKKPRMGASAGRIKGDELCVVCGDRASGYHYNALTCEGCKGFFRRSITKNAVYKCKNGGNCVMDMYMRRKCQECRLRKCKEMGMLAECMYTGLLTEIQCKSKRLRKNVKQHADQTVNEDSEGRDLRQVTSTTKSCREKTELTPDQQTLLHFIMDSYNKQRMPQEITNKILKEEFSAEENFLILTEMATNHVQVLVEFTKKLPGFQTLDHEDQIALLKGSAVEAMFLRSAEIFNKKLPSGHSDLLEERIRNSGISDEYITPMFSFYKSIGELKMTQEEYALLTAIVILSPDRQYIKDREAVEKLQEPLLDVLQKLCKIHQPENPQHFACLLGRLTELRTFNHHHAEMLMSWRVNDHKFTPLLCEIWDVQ
Estrogen receptor (Homo sapiens), sequence (P03372 whole entry, looked up): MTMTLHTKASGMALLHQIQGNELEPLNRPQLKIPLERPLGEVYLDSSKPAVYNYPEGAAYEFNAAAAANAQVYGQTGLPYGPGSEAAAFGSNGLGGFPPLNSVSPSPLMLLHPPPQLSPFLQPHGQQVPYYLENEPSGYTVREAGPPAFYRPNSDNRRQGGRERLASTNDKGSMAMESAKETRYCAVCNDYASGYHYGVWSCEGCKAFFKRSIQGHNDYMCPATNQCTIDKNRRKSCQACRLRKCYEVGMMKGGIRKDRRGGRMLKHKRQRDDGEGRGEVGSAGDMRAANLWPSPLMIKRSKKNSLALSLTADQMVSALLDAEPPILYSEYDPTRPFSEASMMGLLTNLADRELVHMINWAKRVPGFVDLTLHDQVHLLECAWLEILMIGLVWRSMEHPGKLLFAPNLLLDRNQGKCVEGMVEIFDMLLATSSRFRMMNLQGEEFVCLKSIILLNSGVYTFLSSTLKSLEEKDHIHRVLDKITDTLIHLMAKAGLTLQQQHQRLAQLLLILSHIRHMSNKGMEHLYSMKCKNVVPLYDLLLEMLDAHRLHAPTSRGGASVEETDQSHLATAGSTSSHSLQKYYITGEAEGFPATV
Peroxisome proliferator-activated receptor gamma (Homo sapiens), sequence (P37231 whole entry, looked up, the tested form may be a part): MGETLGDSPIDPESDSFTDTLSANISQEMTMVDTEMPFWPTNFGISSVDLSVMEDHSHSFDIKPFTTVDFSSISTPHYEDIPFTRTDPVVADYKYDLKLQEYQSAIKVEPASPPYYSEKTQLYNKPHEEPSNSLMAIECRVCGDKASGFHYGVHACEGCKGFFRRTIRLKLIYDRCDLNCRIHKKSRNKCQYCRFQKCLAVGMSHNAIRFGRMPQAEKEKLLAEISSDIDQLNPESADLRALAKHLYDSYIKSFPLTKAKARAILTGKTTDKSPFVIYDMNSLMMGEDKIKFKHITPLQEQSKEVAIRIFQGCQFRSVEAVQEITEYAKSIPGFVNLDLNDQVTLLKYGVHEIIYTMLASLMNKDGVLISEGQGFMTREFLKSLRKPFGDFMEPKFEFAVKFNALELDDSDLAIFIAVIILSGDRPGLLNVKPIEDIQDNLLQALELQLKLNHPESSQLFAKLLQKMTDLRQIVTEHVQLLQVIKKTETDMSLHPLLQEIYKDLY

CCCCC(CC)CCC(CC(C)C)OS(=O)(=O)O (configuration not stated)
inactive: [1] | [2] | [3] | [4] | [5] | [6] | [7]

CCCCCc1ccc(Cl)cc1
inactive: [1] | [8] | [9] | [2] | [3] | [4] | [5] | [6] | [7]

CCOC(=O)Cc1cccc2ccccc12
active: [10] 34.3 µM | [11] 61.3 µM | [12] 40.1 µM | [15] 30.8 µM | [18] 24.9 µM
not listed: [6] | [8] | [9] | [19] | [20]
inactive: all other assays above

CC/C=C\C/C=C\C/C=C\CCCCCCCC(=O)O
inactive: [1] | [8] | [9] | [2] | [4] | [5]

O=C(C(Cl)Cl)N1CCOC12CCCCC2
inactive: [1] | [8] | [9] | [2] | [3] | [4] | [5] | [6] | [7]

CC=C1CC2C=CC1C2 (configuration not stated)
inactive: [1] | [8] | [9] | [2] | [3] | [4] | [5] | [6]

Oc1ccc(Cl)cc1Cc1cc(Cl)ccc1O
active: [2] 11.7 µM | [3] 11.2 µM | [10] 6.93 µM | [6] 27 µM
not listed: [7] | [8] | [9]
inactive: all other assays above

CCCCCCCCO[C@@H]1O[C@H](CO)[C@@H](O)[C@H](O)[C@H]1O
inactive: [1] | [8] | [4] | [5] | [6]

CCN(CCC#N)c1ccc(N=Nc2c(Cl)cc([N+](=O)[O-])cc2Cl)cc1
active: [8] 29 µM | [2] 67.7 µM | [3] 50 µM
inactive: [1] | [9] | [4] | [5] | [6]

CC(C)C1=CC2=CC[C@@H]3[C@](C)(CCC[C@@]3(C)C(=O)O)[C@H]2CC1
active: [7] 58.9 µM
inactive: [1] | [2] | [3] | [4] | [5] | [6]

CCCCCCCOC(=O)CCC
inactive: [1] | [2] | [3] | [4] | [5] | [6]
